A short description of assay [1]: CCTE_Shafer_MEA_acute_spike_number: CCTE's Neural Acute Assay for Total Number of Spikes, Shafer Lab (AID 2284008).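 As to AC50: curve fitted for decrease in spike count so AC50 reflects inhibitors.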 The method in brief: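 Rat primary cortical neurons on 48-well MEA plates, DIV 13 or 15, at 37 C. 40 min baseline then 40 min with compound (0.03-40 uM); spikes detected at 8x rms noise, expressed as percent change from baseline.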
Assay [2] is described as follows: CCTE_Shafer_MEA_acute_firing_rate_mean: CCTE's Neural Acute Assay for Mean Firing Rate, Shafer Lab (AID 2284009).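 Also: analyzed for loss of signal so actives lower firing rate relative to DMSO.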 In short, it runs like this: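 Spontaneous spiking of primary rat cortical networks, DIV 13/15, 37 C. Compound 0.03-40 uM, n ≥3 wells; 40 min baseline vs 40 min treated. Endpoint fitted in loss-of-signal direction against DMSO.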
The nature of assay [3]: CCTE_Harrill_HTTr_Viability_MCF7: CCTE's 6-hour Cell Viability Assessment for the High-Throughput Transcriptomics (HTTr) Platform, in MCF-7 cells cultured in DMEM + 10% fetal bovine serum, Harrill Lab (AID 2284010). The method in brief:
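Eight-point concentration series, six-hour exposure. Propidium iodide exclusion imaged to assess membrane integrity as a cytotoxicity readout; bidirectional fitting was done with DMSO as negative control and activity baseline.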

Assay [4] in a line: CCTE_Harrill_HTTr_Apoptosis_MCF7: CCTE's 6-hour Apoptosis Assessment for the High-Throughput Transcriptomics (HTTr) Platform, in MCF-7 cells cultured in DMEM + 10% fetal bovine serum, Harrill Lab (AID 2284011). The method in brief: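 MCF-7 cells in DMEM + 10% FBS exposed 6 h to chemicals over an eight-point dilution series. Caspase-3/7 activation imaged by high-content CellEvent Green staining; fitted bidirectionally versus DMSO.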

Assay [5] in a line: CCTE_Shafer_MEA_acute_burst_number: CCTE's Neural Acute Assay for Single-Electrode Bursts, Shafer Lab (AID 2284013). In short, it runs like this:
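Burst totals were derived with adaptive spike detection (8x rms threshold) on filtered signals from rat cortical cultures; change relative to pre-treatment baseline after 40-min compound exposure (0.03-40 uM) was fitted in the negative direction against DMSO.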

A short description of assay [6]: CCTE_Shafer_MEA_acute_burst_duration_mean: CCTE's Neural Acute Assay for Mean Burst Duration, Shafer Lab (AID 2284014).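 Also: hits are decreases in mean burst duration relative to DMSO controls.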 The method in brief: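 Acute exposure of mature rat cortical networks (DIV 13 or 15) grown on microelectrode arrays to 0.03-40 uM compound. Mean burst duration compared with the 40-min pre-dose baseline over a 40-min post-dose recording at 37 C.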

Assay [7] can be described thus: CCTE_Shafer_MEA_acute_per_burst_spike_number_mean: CCTE's Neural Acute Assay for Average Number of Spikes Per Burst, Shafer Lab (AID 2284015).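 Also: hits are decreases in mean spikes per burst versus baseline.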 In short, it runs like this:
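Percent change in mean spikes per single-electrode burst is compared between a 40 min baseline and a 40 min recording with compound (0.03-40 uM). Cultures were rat cortical neurons on MEA plates at DIV 13 or 15, recorded at 37 C, with DMSO as the negative control.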

Assay [8] is described as follows: CCTE_Shafer_MEA_acute_burst_percentage_mean: CCTE's Neural Acute Assay for Percentage of Spikes in a Burst, Shafer Lab (AID 2284017).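 As to AC50: curve fitted for loss of signal so potency reflects decreased burst percentage.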 In short, it runs like this: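 Well-level mean burst percentage from a 40-min recording after compound (0.03-40 uM) expressed as percent change from a 40-min baseline at 37C. Cultures: primary rat cortical neurons on MEA, dosed on DIV 13 or 15; fitted downward relative to DMSO.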

A short description of assay [9]: CCTE_Shafer_MEA_acute_burst_percentage_std: CCTE's Neural Acute Assay for Standard Deviation of Burst Percentage, Shafer Lab (AID 2284018).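 Also: fitted in the negative direction so actives lower burst percentage SD.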 In short, it runs like this:
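Primary rat cortical neurons on 16-electrode MEA wells were recorded 40 min at baseline (DIV 13 or 15), then 40 min after compound (0.03-40 uM), at 37 C. Well value is SD across electrodes of spikes-in-bursts/total spikes; endpoint is percent change, DMSO-referenced.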

A short description of assay [10]: CCTE_Shafer_MEA_acute_per_network_burst_spike_number_mean: CCTE's Neural Acute Assay for Average Number of Spikes in a Network Burst, Shafer Lab (AID 2284019).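 As to AC50: curve fitted for loss of signal so actives reduce spikes per network burst.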 In short, it runs like this: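 Acute exposure of rat primary cortical networks (DIV 13/15) on MEAs; adaptive spike detection at 8x rms noise, 37 C. Percent change in spikes per network burst after 40 min with compound (0.03-40 uM), negative direction vs DMSO.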

A short description of assay [11]: CCTE_Shafer_MEA_acute_per_network_burst_spike_number_std: CCTE's Neural Acute Assay for Standard Deviation of Number of Spikes in a Network Burst, Shafer Lab (AID 2284020).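 Also: fitted for decrease in spike-number SD versus DMSO so actives lower it.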 In short, it runs like this:
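Acute MEA exposure, rat cortical neurons, 0.03-40 uM. Per-well % change versus own baseline; DMSO as negative control.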

Assay [12] is described as follows: CCTE_Shafer_MEA_acute_per_network_burst_electrodes_number_mean: CCTE's Neural Acute Assay for Mean Number of Electrodes in a Network Burst, Shafer Lab (AID 2284021).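 Also: curves fitted for decreases only so hits reduce electrodes per burst.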 In short, it runs like this:
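Rat primary cortical neurons on 48-well MEAs, DIV 13 or 15, were treated at 0.03-40 uM. Spikes were detected at 8x rms noise and recorded at 37 C. The mean electrodes per network burst in a 40 min exposure recording was expressed as percent change from a 40 min baseline.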

Assay [13] in a line: CCTE_Shafer_MEA_acute_cross_correlation_area: CCTE's Neural Acute Assay for Area of Cross Correlation, Shafer Lab (AID 2284024).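 Also: curves fitted for loss of cross-correlation area so actives lower synchrony.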 In short, it runs like this: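 Rat primary cortical neurons on 48-well MEA, DIV 13 or 15; compounds 0.03-40 uM. Baseline and post-exposure 40 min recordings at 37 C; percent change in area under pooled inter-electrode cross-correlation near zero lag, relative to DMSO.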

Assay [14] in a line: CCTE_Shafer_MEA_acute_cross_correlation_HWHM: CCTE's Neural Acute Assay for Cross Correlation at Half Width at Half Maximum, Shafer Lab (AID 2284026).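 Also: hits are a decrease in cross-correlogram half width relative to DMSO.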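 As to outcome: spontaneous network firing of rat primary cortical neurons on multiwell microelectrode arrays.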 The method in brief: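 Rat primary cortical neurons on 48-well MEA plates; 40-min baseline and 40-min post-exposure recordings at 37 C on DIV 13 or 15, compounds 0.03-40 uM. Spikes detected at 8x rms noise; percent change in cross-correlogram HWHM per well vs baseline.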

Assay [15] is described as follows: CCTE_Harrill_HTTr_CellCount_MCF7: CCTE's Cell Proliferation Assessment for the High-Throughput Transcriptomics (HTTr) Platform, Harrill Lab (AID 2284012; active = hit-call score of the fitted dose curve at least 0.9, where 1 is the maximum;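 also: intended direction is loss of nuclei count meaning fewer cells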). In short, it runs like this: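 For this full-screen endpoint, MCF-7 cultures received eight compound dilutions for six hours. Well nuclei counts from Hoechst imaging were analyzed relative to DMSO.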
Assay [16] is described as follows: CCTE_Simmons_MITO_max_resp_rate: CCTE's HepG2 Seahorse XF Respirometric Screening Assay at Maximal Respiratory State [uncoupled], Simmons Lab (AID 2284002). As to conditions: actives raise or lower the signal. The method in brief: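 HepG2 oxygen consumption measured on Seahorse XF after FCCP uncoupling, following test compound injection; 7 concentrations from 125 nM to 100 uM final. Readings every 6 min over 72 min, three biological replicates; bidirectional fit versus DMSO.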

A short description of assay [17]: CCTE_Simmons_MITO_inhib_resp_rate: CCTE's HepG2 Seahorse XF Respirometric Screening Assay at Inhibited Respiratory State [full ETC block], Simmons Lab (AID 2284006). The note with it: actives raise or lower the signal. The method in brief: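 Test chemicals at seven final concentrations (125 nM–100 uM) in three biological replicates, with DMSO as vehicle. HepG2 oxygen consumption was then tracked on a Seahorse XF96 for 72 min through FCCP and rotenone/antimycin A phases, with the inhibited-phase rate as the endpoint.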

Assay [18] can be described thus: CCTE_Simmons_MITO_viability: CellTiter-Glo Viability Assessment for CCTE's HepG2 Seahorse XF Respirometric Screening Assay [post-hoc], Simmons Lab (AID 2284007; active = hit-call score of the fitted dose curve at least 0.9, where 1 is the maximum;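 as to AC50: cells exposed to chemical for 90 min before the ATP read; actives lower ATP signal relative to DMSO baseline meaning reduced viability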). In short, it runs like this:
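Post-hoc viability check on the HepG2 respirometry plates: luciferase-based ATP signal measured once, after 90 min compound exposure spanning 125 nM–100 uM final. Activity was referenced to DMSO as baseline.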
Background: In ATP-based viability assays light output follows the ATP content of the culture.

A word on the AC50: it is the concentration giving half of the maximal activity seen.

Records with an inconclusive call do not appear. The source made the active and inactive calls. The calls were made as follows, unless noted: active = hit-call score of the fitted dose curve at least 0.9, where 1 is the maximum; inactive = score below 0.9.

With `OCC(CO)n1cnc(-c2ccc(F)cc2)c1-c1ccnc(Oc2ccccc2)n1`, the molecule was classed as inactive in [1], in [2], in [3], in assay [4], in assay [5] and in assay [6]. The result in assay [7], in [8], in assay [9], in [10], in assay [11] and in [12] was inactive. Further, the call in assay [14] was inactive. In addition, in assay [13], the AC50 was 3.9 µM (active).
In the case of `Cc1ccc(-c2cc(C(F)(F)F)nn2-c2ccc(S(N)(=O)=O)cc2)cc1`, the concentration at half-maximal activity (AC50) in assay [1] was 6.27 µM (active); in assay [2], 6.27 µM (active); in assay [5], 6.46 µM (active); in [8], 20 µM (active); in assay [14] it was 20 µM (active). The result in assay [3], in assay [4], in assay [15], in assay [6], in [7] and in [9] was inactive. Further, the molecule was called inactive in assay [10], in assay [11], in assay [12] and in assay [13].
With `CN(C)C(=O)NC1(c2ccccc2)CCN(CC[C@@]2(c3ccc(F)c(F)c3)CN(C(=O)c3ccccc3)CCO2)CC1`, the half-maximal activity concentration (AC50) in [1] was 4.16 µM (active); in assay [2], 4.14 µM (active); in [5], 4.34 µM (active); in assay [14] it was 20 µM (active). Further, the outcome in [3], in assay [15], in [6], in [7], in assay [8] and in [9] was inactive. Besides, the call in assay [10], in [11], in assay [12] and in assay [13] was inactive.
As for `Cc1c(C)c2c(c(C)c1O)CCC(C)(COc1ccc(CC3SC(=O)NC3=O)cc1)O2` (stereo unspecified), the AC50 in [16] is 7.83 µM (active); in assay [18], 8.43 µM (active); in assay [1], 3.97 µM (active); in assay [2] it was 3.97 µM (active); in assay [8], 32.9 µM (active); in [9], 33.1 µM (active). Besides, the concentration at half-maximal activity (AC50) was 3.02 µM (active) in assay [10], 0.517 µM (active) in assay [11] and 29.7 µM (active) in [14]. The molecule was classed as inactive in assay [17], in assay [3], in assay [4], in assay [5], in assay [6] and in assay [7]. For the same molecule, the result in assay [12] and in assay [13] was inactive.
As for `Nc1nc(=S)c2[nH]cnc2[nH]1`, the molecule was called inactive in [1], in assay [2], in [3], in [4], in assay [15] and in [5]. Also, the outcome in assay [6], in assay [9], in [11], in assay [12] and in assay [13] was inactive. In addition, the AC50 in assay [7] was 20 µM (active); in assay [8] it was 5.71 µM (active); in assay [10], 17.1 µM (active); in assay [14] it was 32.2 µM (active).
As to `Cc1cc(SC2=C(O)C[C@@](CCc3ccc(N)cc3)(C(C)C)OC2=O)c(C(C)(C)C)cc1CO`, the outcome in assay [16], in assay [17], in [18], in assay [1], in assay [2] and in assay [3] was inactive. Moreover, the result in assay [4], in assay [15], in [6], in assay [7], in assay [8] and in [9] was inactive. The result in [10], in assay [11], in assay [12] and in [14] was inactive. The concentration at half-maximal activity (AC50) in assay [5] and in [13] was 20 µM (active) in each case.
In the case of `CC(C)NCC(O)c1ccc(O)c(O)c1` (stereo unspecified), the molecule was called inactive in assay [1], in [2], in assay [3], in assay [15], in assay [5] and in assay [6]. Further, the molecule was called inactive in assay [7], in assay [8], in assay [9], in assay [10], in assay [11] and in assay [12]. Further, the result in assay [13] and in assay [14] was inactive.
For the molecule `CCc1cc(C2=C(C(=O)O)N(c3ccccc3C(F)(F)F)S(=O)(=O)c3ccccc32)cc2c1OCO2`, the molecule was classed as inactive in assay [16], in assay [17], in assay [1], in assay [2], in assay [3] and in [15]. Moreover, the result in [5], in assay [6], in [7], in [8], in assay [9] and in assay [10] was inactive. Besides, the molecule was classed as inactive in assay [12], in [13] and in [14].
In the case of `CCCCC(CC)COP(=O)(OCC(CC)CCCC)OCC(CC)CCCC` (stereo unspecified), the call in assay [1], in assay [2], in [3], in assay [4], in assay [5] and in [6] was inactive. For the same molecule, the molecule was classed as inactive in assay [7], in assay [8], in [9], in assay [10], in assay [11] and in assay [12]. In addition, the outcome in [13] and in assay [14] was inactive.
